High-throughput results: PubChem, Paczesny and Yang Labs, IUPUI and University of Michigan
The sample as a whole holds a higher share of hits than the screen did.
ST2 IL33 inh = inhibitors of human ST2 (IL1RL1) binding to IL-33; AlphaLISA ST2-Fc/biotin-IL-33 interaction, 1 h; 78,000 compounds, 2.3% hits; inhibition, % for hits at 17 µM; Q01638; AID 1259354; in the data active = inhibition above about 30%
Target sequence (Q01638 whole entry, looked up): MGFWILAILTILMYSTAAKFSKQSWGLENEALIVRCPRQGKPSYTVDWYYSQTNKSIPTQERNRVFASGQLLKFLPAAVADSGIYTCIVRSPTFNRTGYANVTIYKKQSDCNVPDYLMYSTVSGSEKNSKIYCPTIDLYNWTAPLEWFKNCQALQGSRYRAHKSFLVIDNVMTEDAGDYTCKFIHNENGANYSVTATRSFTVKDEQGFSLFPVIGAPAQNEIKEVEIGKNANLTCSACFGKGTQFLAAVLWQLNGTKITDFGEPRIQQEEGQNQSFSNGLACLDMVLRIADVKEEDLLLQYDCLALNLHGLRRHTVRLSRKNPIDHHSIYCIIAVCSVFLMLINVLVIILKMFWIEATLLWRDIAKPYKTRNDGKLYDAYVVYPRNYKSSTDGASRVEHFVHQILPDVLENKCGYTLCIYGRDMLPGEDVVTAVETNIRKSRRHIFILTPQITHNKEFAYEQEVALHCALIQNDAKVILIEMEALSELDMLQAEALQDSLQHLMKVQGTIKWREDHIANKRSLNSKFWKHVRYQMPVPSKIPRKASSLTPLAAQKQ
Hits are given with their value; i = inactive; ! = not active in a repeat.

SMILES | ST2 IL33 inh
Cc1ccc(-n2c(SCc3cccc(F)c3)nc3c(c2=O)SCC3)cc1 | 33.0%!
CN(C)C1CCCN(C(=O)CSc2cn(C)c3ccccc23)CC1 (stereo not drawn) | i
COc1ccc(-c2c3c(=O)n(C)c(=O)n(C)c3c3cccnn23)cc1 | i
CC(=O)NC1=NC(=O)/C(=C/c2ccc(OCc3ccccc3F)cc2)S1 | i
O=C(NC1CCCc2ccccc21)C1C2C=CC3(CN(Cc4cccs4)C(=O)C13)O2 (stereo not drawn) | i
COc1ccc(CCNc2oc(COc3ccccc3C)nc2C#N)cc1OC | 38%
CCCOc1ccc(-c2nc3s/c(=C\c4cccs4)c(=O)n3n2)cc1 | i
NC(=O)C1CCN([C@H]2[C@@H]3OC[C@@H](O3)[C@@H](NCc3cnc4ccccc4c3)[C@@H]2O)CC1 | i
N#Cc1c(Nc2ccccc2)cc[nH]c1=O | i
COc1ccc(CN2C[C@H](O)C[C@H]2c2nc(Cc3ccc(F)cc3Cl)no2)c2ccccc12 | i
COc1ccc(NCCNC(=O)c2ccc(Cl)cc2)c([N+](=O)[O-])c1 | 32%
Cc1cccc(Nc2nnc(C(C)(C)C)c(=O)[nH]2)c1 | i
CC1=C(C(=O)Nc2ccccn2)C(c2ccccc2Cl)C2=C(CCCC2=O)N1 (stereo not drawn) | i
c1ccc2c(c1)CCN(Cc1ccc3c(c1)OCO3)C2 | i
CCOc1cc2c(cc1OCC)C1C(C(=O)N3CCCCC3C)c3ccccc3C(=O)N1CC2 (stereo not drawn) | i
O=C(Nc1cccc(-c2nc3ccccc3[nH]2)c1)c1ccccc1 | i
CC1CCCN(S(=O)(=O)c2ccc(C(=O)Nc3nnc(-c4ccc(F)cc4)o3)cc2)C1 (stereo not drawn) | i
CC(=O)[C@]1(O)Cc2c(O)c3c(c(O)c2[C@@H](O[C@H]2C[C@H](N)[C@H](O)[C@H](C)O2)C1)C(=O)c1ccccc1C3=O | 34%
CCc1ccc(S(=O)(=O)NCc2nc3cccnc3n2Cc2ccc(OC)cc2)cc1 | i
CC(=O)N(C(C)=O)c1ccc(-c2ccc(N(C(C)=O)C(C)=O)cc2)cc1 | i
CCN(CC)C(=O)C1=C(C)Nc2nc3ccccc3n2C1c1ccccc1Cl (stereo not drawn) | i
COc1ccc(Nc2cc(C)nc3c(C)c(C)ccc23)cc1OC | i
N#C/C(=C\c1ccc2c(c1)OCO2)c1nc2ccccc2[nH]1 | i
C=CCNC(=O)N[C@H]1[C@H](O)[C@@H](N2CCN(c3ccccc3OC)CC2)[C@@H]2OC[C@H]1O2 | i
CC1=CC(C)(C)N(C(=O)CN2C(=O)c3cccc([N+](=O)[O-])c3C2=O)c2ccccc21 | 32%
SMILES | ST2 IL33 inh
Cc1cc(O)c(C=Nc2cccc(C(=O)O)c2)c(C)c1Cl | i
O=C(NC(=O)c1ccccc1)Oc1ccc([N+](=O)[O-])cc1 | i
Clc1ccccc1Nc1cccc2nccnc12 | 39%
O=S(=O)(Cc1noc([C@@H]2C[C@@H](O)CN2Cc2cc3ccccc3o2)n1)c1ccc(F)cc1 | i
CCN1CCN(Cc2ccc(-c3ccccc3)cc2)CC1 | i
COc1cc2c(cc1OC)CN(Cc1ccc(NC(C)=O)cc1)CC2 | i
CC(=O)c1c(NC(=O)c2ccccc2)nc(C)nc1-c1ccccc1 | i
COc1ccc(OCC(=O)N2CCN(S(=O)(=O)c3ccc(OC)cc3)CC2)cc1 | i
O=C1C(Nc2ccccc2)=CC(c2ccccc2[N+](=O)[O-])N1c1ccccc1 (stereo not drawn) | 30%
COc1ccc(C(=O)Nc2ccc(Nc3nc(C)cc(Nc4ccccc4)n3)cc2)cc1OC | i
CCOC(=O)C1CCCN(C(=O)c2cn(CC)c(=O)c3cc(OC)c(OC)cc23)C1 (stereo not drawn) | i
CN1CCCN(Cc2cccc(F)c2)CC1 | i
Cc1nnc(C)c2c(C)n(C(C)c3ccccc3)c(C)c12 (stereo not drawn) | 47%
Cc1c(C(c2ccco2)c2c(C)n(C)n(-c3ccccc3)c2=O)c(=O)n(-c2ccccc2)n1C | i
CCCCOc1ccc(/C=c2\sc3ncnn3c2=O)cc1OC | i
CC(=O)Nc1ccc(-c2cc(N)n[nH]2)cc1 | i
Cc1ccc(S(=O)(=O)N2CCN(c3nc(-c4cccs4)cs3)CC2)cc1 | 32%
N#C/C(=C\c1cc2c(cc1Br)OCO2)c1nc2ccccc2[nH]1 | i
COc1ccc(S(=O)(=O)N2C[C@@H]3C[C@H](C2)c2ccc(-c4ccc(OC(F)(F)F)cc4)c(=O)n2C3)cc1 | i
COC(=O)c1ccc(-c2noc(CN3CCN(C4CCc5ccccc5C4)CC3)n2)cc1 (stereo not drawn) | i
N[C@@H](Cc1c[nH]c2ccccc12)C(=O)O | i
Cc1ccc2c3c(c(N)c(=O)[nH]c13)-c1ccccc1C2=O | 51.0%
CCCC(=O)Nc1ccc(Nc2nc(C)cc(Nc3ccccc3)n2)cc1 | 31.0%
Cc1cc(NC(=O)Cn2cnc3c(cnn3-c3ccccc3)c2=O)no1 | i
CCN(CC)CCCNC(=O)C1c2ccccc2C(=O)N2CCc3ccccc3C12 (stereo not drawn) | i
SMILES | ST2 IL33 inh
NC(=O)C1CCN(Cc2ccccc2)CC1c1ccccc1 (stereo not drawn) | i
COc1ccc(Br)c2c1-c1nc(NC(=O)c3cccc(F)c3)sc1C2 | i
O=S(=O)(c1ccc(-c2ccccc2)cc1)N1CCSC1c1ccccc1 (stereo not drawn) | i
COc1ccc(OCC(=O)Nc2cc(Cl)c(Cl)cc2Cl)cc1 | i
Cc1cc(Cl)ccc1N1C(=O)C(N2C(=O)c3ccc([N+](=O)[O-])cc3C2=O)C1c1cccs1 (stereo not drawn) | 39%
COC(=O)c1ccc(NC(=O)C2CCN(c3ccc(-c4cccs4)nn3)CC2)cc1 | i
COc1ccc(CN2CCN(Cc3cc(OC)c(OC)cc3OC)CC2)cc1 | i
O=C(O)c1cc2c3c(c1)C1C=CCC1C(c1ccc(F)cc1)N3CC1CC=CC21 (stereo not drawn) | i
Cc1cc(N(C)C)nc(Nc2ccc(NC(=O)CC3CCCC3)cc2)n1 | i
COc1ccc(NC(=O)CN2C(=O)c3ccc([N+](=O)[O-])cc3C2=O)c(OC)c1 | i
Cc1ccc(NCN2C(=O)S/C(=C/c3ccccc3)C2=O)cc1Cl | i
Fc1ccccc1N1CCN(Cc2ccco2)CC1 | i
N#Cc1c(NC(=O)CN2CCCCC2)sc2c1CCCC2 | i
COc1ccccc1N1CCN(Cc2cc(OC)c(O)c(OC)c2)CC1 | i
O=C(Nc1ccc(I)cc1)c1ccc(Cl)cc1Cl | i
CCOc1ccc(-c2n[nH]c(C)c2Oc2ccccc2)c(O)c1 | i
COc1cc2sc3ccccc3c(=O)c2cc1OC | i
O=C1CC(NS(=O)(=O)N2CCCC2)CN1C1Cc2ccccc2C1 (stereo not drawn) | i
COc1cc(OC)c(OC)cc1CN1CCN(c2ccccn2)CC1 | i
O=C(Nc1cccc2nccnc12)c1ccccc1 | i
O=S(=O)(c1ccccc1)c1nc(-c2ccccc2)oc1NCc1ccco1 | i
Cc1ccc2nc(NC(=O)CSCC(=O)O)sc2c1 | i
OCCN1CCN(C2CCN(Cc3ccco3)CC2)CC1 | i
